From PubChem BioAssay (NCATS)
Inconclusive results are not listed. Entries that show only a call come without a potency. Unmarked numbers belong to inactive results. Calls of active or inactive are those of the source. Calls come from the whole dose curve; as a rule, active = well fitted inhibition curve with a large enough effect; inconclusive = small, poorly fitted or top-dose-only effect; inactive = flat fitted curve, though single readings scatter.

tested on: Zika virus NS2B-NS3 protease; experiment: Primary screen GU AMC qHTS for Zika virus inhibitors (AID 1347154); conditions: Zika NS2B-NS3 unlinked protease, AMC fluorogenic substrate; series mostly up to 54.1 µM; note: nearly all actives have a fitted effect of over 70% in size
Procedure, shortened: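 Unlinked Zika NS2B hydrophilic domain/NS3 protease domain noncovalent complex (25 nM final) in 10 mM Tris-HCl pH 8.0, 0.01% Tween 20, with AMC peptide substrate. Fluorescence (ex 340, em 450 nm) change over 15 min, room temperature; percent inhibition fitted to 4-parameter Hill equation.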
Potency is the fitted concentration of half-maximal effect.

Structure (SMILES)	Potency	activity change, negative = inhibition
O=C1c2ccccc2S(=O)(=O)N1CCCCN1CCN(c2ncccn2)CC1	inactive	–
O=C(CN1CCNCC1)NC1CCCCC1	inactive	–
CC(C)CCCC(C)CCCC(C)CCCCC(C)CCCC(C)CCCC(C)C (configuration not stated)	inactive	–
CC(=O)[C@@]1(O)CC[C@H]2[C@@H]3C[C@H](C)C4=CC(=O)C=C[C@]4(C)[C@@]3(F)[C@@H](O)C[C@@]21C	inactive	–
CC(=O)Nc1ccc(OCCOCCOc2ccc(NC(C)=O)cc2)cc1	inactive	–
CCCCCCCC(=O)OCC(COC(=O)CCCCCCC)OC(=O)CCCCCCC	inactive	–
CC(=O)Nc1ccccc1	inactive	–
O=C(O)Cc1ccc(CCNS(=O)(=O)c2ccc(Cl)cc2)cc1	inactive	–
O=C(O)CCCc1ccccc1	inactive	–
Cc1ccc2c(c1)c1c3n2CCNC3CCC1 (configuration not stated)	inactive	–
CC(C)=CCC[C@@](C)(O)[C@H]1CC=C(C)CC1	inactive	–
COC(=O)c1ccccc1C(=O)c1ccc(OCCN2CCCCC2)cc1	inactive	–
CCOC(=O)c1cccnc1	inactive	–
CN1C(=O)CC(c2ccccc2)C1=O (configuration not stated)	inactive	–
Nc1ncnc2c1ncn2[C@@H]1O[C@H](COP(=O)(O)O)[C@@H](O)[C@H]1O	inactive	–
COC(=O)N/N=C/c1c[n+]([O-])c2ccccc2[n+]1[O-]	inactive	–
NCC1CCC(C(=O)Oc2ccc(CCC(=O)O)cc2)CC1 (configuration not stated)	inactive	–
CC(=O)OCC(COC(C)=O)OC(C)=O	inactive	–
Cn1c([N+](=O)[O-])cnc1COC(N)=O	inactive	–

Structure (SMILES)	Potency	activity change, negative = inhibition
NS(=O)(=O)c1ccc(NC(=O)CCC(=O)O)cc1	inactive	–
CC(=O)Oc1cccc(C)c1	inactive	–
CN/C(=C\[N+](=O)[O-])NCCSCc1csc(CN(C)C)n1	inactive	–
O=c1[nH]c2cc(C(F)(F)F)c(N3CCOCC3)cc2n(CP(=O)(O)O)c1=O	inactive	–
CCCCCCCCCCOc1cc2c(=O)c(C(=O)OCC)c[nH]c2cc1OCC	–	-1.56% [at 4.99 µM]
CC(=O)NCc1c(I)c(NC(C)=O)c(I)c(C(=O)O)c1I	inactive	–
CCCCCCCCCCC(CO)CCCCCCCC (configuration not stated)	inactive	–
CCCCCCCCCCCCCCCCC(C(=O)O)C(O)(CC(=O)O)C(=O)O (configuration not stated)	4.05 µM (active)	–
NC(=O)CC[C@@H](N)C(=O)O	inactive	–
Cc1cc(O)cc(C)c1Cl	inactive	–
CCN(CC)CCOC(=O)C(c1ccccc1)c1ccccc1	inactive	–
CN(C/C=C/C#CC(C)(C)C)Cc1cccc2ccccc12	inactive	–
C[C@@H](N)C(=O)O	inactive	–
CCN(CC)CC1CCCCN1CC(=O)N1c2ccccc2C(=O)Nc2cccnc21 (configuration not stated)	inactive	–
O[C@@H]1CO[C@H]2[C@@H]1OC[C@@H]2O	inactive	–
CCOc1cc(NC(C)=O)ccc1C(=O)OC	inactive	–
O=C(O)CNC(=O)c1ccccc1I	inactive	–
CC(CSC(=O)c1ccccc1)C(=O)N1C[C@@H](Sc2ccccc2)C[C@H]1C(=O)O (some centres not stated)	inactive	–
